Reference: PubChem BioAssay (Tox21)
“And” between values parts separate entries of the source, which are not always exact repeats. Equal entries are not always repeated. Records with an inconclusive call do not appear. Some compounds were tested as several samples or in several runs, with calls that do not always agree. The source made the active and inactive calls. Unless noted, the call rests on the fitted dose curve; in most records, active means well fitted curve in the direction sought with a large enough effect in the repeat runs; inconclusive means weak or mixed curves; inactive means no such curve, though single readings can be large; an effect the other way counts as inactive or inconclusive.

Tests used:
[1] = qHTS assay to identify small molecule agonists of the hypoxia (HIF-1) signaling pathway - cell viability counter screen (AID 1224844; calls by dose curve; further: nearly all actives have a fitted effect of over 50% in size)
Outline: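 Luminescent ATP content (CellTiter-Glo, 30 min, room temperature) served as the viability measure in HRE-bla ME-180 cells exposed to compounds for 17 hrs in low-serum medium (0.5% dialyzed FBS).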

[2] = qHTS assay to identify small molecule agonists of H2AX (AID 1224845; active means well fitted activation curve with a large enough effect in the signal ratio in the repeat runs, not every such curve was filed as active; the % refers to the signal ratio)
Outline: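 Phospho-H2AX Ser139 measured by HTRF (ex 320 nm; em 665 and 620 nm) after 24 hr antibody incubation. Compounds, 15 concentrations, 0.76% DMSO, were applied to CHO-K1 cells for 3hr at 37C before lysis.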

[3] = qHTS assay to identify small molecule agonists of the hypoxia (HIF-1) signaling pathway (AID 1224846; active means well fitted activation curve with a large enough effect in the signal ratio in the repeat runs, not every such curve was filed as active; the % refers to the signal ratio)
Outline: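 Measured by blue/green FRET after loading CCF4-AM: beta-lactamase expressed from a hypoxia response element in ME-180 cells. Test agents were delivered in DMSO and left 17 hrs; cells had been plated 5 hrs earlier in low-serum (0.5% dialyzed FBS) medium.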

[4] = qHTS assay to identify small molecule agonists of H2AX - cell viability counter screen (AID 1224847; calls by dose curve;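 further: wild-type CHO-K1 cells; top concentration of the series differs between compounds; nearly all actives have a fitted effect of over 30% in size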)
Outline: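 CHO-K1 wt, 1000 cells/well, o/n 37C; cpds 15 conc, 3 h 37C, 0.76% DMSO; CellTiter-Glo, 30 min RT, luminescence.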

[5] = qHTS assay to identify small molecule antagonists of the estrogen related receptor (ERR) signaling pathway from Tox21 library (AID 1224848); further: nearly all actives have a fitted effect of over 50% in size; further: potency means the concentration at half of the fitted maximal effect
Outline: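 Reading was by luminescence 30 min after ONE-Glo addition. Before that, ERR cells at 2,000 per well had rested 6 h at 37 C/5% CO2 and then received pin-tooled compounds in DMSO for 18 h at 37 C.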

[6] = qHTS assay to identify small molecule agonists of the estrogen related receptor (ERR) signaling pathway from Tox21 library (AID 1224849; calls by dose curve; further: nearly all actives have a fitted effect of over 15% in size); details: ERR reporter cell line, ONE-Glo luciferase, 18 h
Outline: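 We plated ERR reporter cells, waited 6 h, added compounds in DMSO by pin tool and incubated them 18 h at 37 C. ONE-Glo was then added and luminescence read after 30 min.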

[7] = qHTS RealTime-Glo MT Cell Viability Assay in HEK293 cells - 32 hour (AID 1224868); further: nearly all actives have a fitted effect of over 50% in size; further: potency means the concentration at half of the fitted maximal effect
Outline: (§1)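 Assay medium contained NanoLuc luciferase plus cell-permeant prosubstrate, added with HEK293 cells at 600 cells/well. After 5 h at 37 C/5% CO2 compounds were added; plates stayed at 37 C for 40 h with serial luminescence reads.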

[8] = A CellTox Green Cytotoxicity Assay to monitor cytotoxicity in HEK293 cells - 0 hour (AID 1224869); further: nearly all actives have a fitted effect of over 50% in size; further: potency means the concentration at half of the fitted maximal effect
Outline: (§2)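 Each value comes from one timepoint of a single continuous run in which HEK293 cells with CellTox Green were exposed to compound for up to 40 h at 37 C, dye fluorescence rising with cell death.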

[9] = qHTS RealTime-Glo MT Cell Viability Assay in HepG2 cells - 40 hour (AID 1224870); further: nearly all actives have a fitted effect of over 50% in size
Outline: (§3)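 Real-time viability: cells seeded at 600 per well together with NanoLuc and cell-permeant prosubstrate, compounds added after 5 h incubation. Luminescence tracked at 0, 8, 16, 24, 32 and 40 h of exposure.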

[10] = A CellTox Green Cytotoxicity Assay to monitor cytotoxicity in HEK293 cells - 40 hour (AID 1224871); further: nearly all actives have a fitted effect of over 45% in size; further: potency means the concentration at half of the fitted maximal effect
Outline: as §2

[11] = qHTS RealTime-Glo MT Cell Viability Assay in HEK293 cells - 16 hour (AID 1224872); further: nearly all actives have a fitted effect of over 50% in size; further: potency means the concentration at half of the fitted maximal effect
Outline: as §1

[12] = qHTS RealTime-Glo MT Cell Viability Assay in HepG2 cells - 8 hour (AID 1224873); further: nearly all actives have a fitted effect of over 55% in size
Outline: as §3

[13] = qHTS RealTime-Glo MT Cell Viability Assay in HEK293 cells - 40 hour (AID 1224874); details: RealTime-Glo luminescence; max response: stronger effect = lower value; further: nearly all actives have a fitted effect of over 50% in size; further: potency means the concentration at half of the fitted maximal effect
Outline: (§4)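 qHTS format; HEK293 cells with NanoLuc/prosubstrate reagent, 37 C/5% CO2 for 5 h pre-dosing; compounds 23 nL in DMSO; luminescence at each time point reflects viable cells.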

[14] = A CellTox Green Cytotoxicity Assay to monitor cytotoxicity in HepG2 cells - 16 hour (AID 1224876); further: nearly all actives have a fitted effect of over 45% in size; further: potency means the concentration at half of the fitted maximal effect
Outline: (§5)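 Continuous culture of HepG2 cells with a membrane-impermeant DNA dye; rising fluorescence marks dead cells. Compound exposure lasted up to 40 h at 37 C, with reads every 8 h from 0 h.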

[15] = qHTS RealTime-Glo MT Cell Viability Assay in HepG2 cells - 32 hour (AID 1224877); further: nearly all actives have a fitted effect of over 55% in size
Outline: (§6)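 qHTS, HepG2, 600 cells/well, RealTime-Glo (NanoLuc + prosubstrate) added with cells; 5 h preincubation; DMSO compound addition; 37 C; luminescence at 0/8/16/24/32/40 h.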

[16] = A CellTox Green Cytotoxicity Assay to monitor cytotoxicity in HepG2 cells - 24 hour (AID 1224878); further: nearly all actives have a fitted effect of over 45% in size; further: potency means the concentration at half of the fitted maximal effect
Outline: as §5

[17] = A CellTox Green Cytotoxicity Assay to monitor cytotoxicity in HepG2 cells - 40 hour (AID 1224879); further: nearly all actives have a fitted effect of over 40% in size; further: potency means the concentration at half of the fitted maximal effect
Outline: as §5

[18] = qHTS RealTime-Glo MT Cell Viability Assay in HEK293 cells - 0 hour (AID 1224880); further: top concentration of the series differs between compounds; nearly all actives have a fitted effect of over 45% in size
Outline: as §4

[19] = qHTS RealTime-Glo MT Cell Viability Assay in HepG2 cells - 24 hour (AID 1224867); further: nearly all actives have a fitted effect of over 50% in size
Outline: as §6

[20] = A CellTox Green Cytotoxicity Assay to monitor cytotoxicity in HEK293 cells - 24 hour (AID 1224875); further: nearly all actives have a fitted effect of over 45% in size
Outline: as §2
On the % scale 0 is the no-effect control and ±100 the full control effect.

CCCCOCC1CO1 (centres undefined)
inactive and 43.6 µM (active): Potency [14] | Potency [17]
inactive and 19.5 µM (active): Potency [8] | Potency [10]
inactive and 38.9 µM (active): Potency [16]
inactive: Potency [1] | Potency [2] | outcome [3] | Potency [4] | Potency [5] | activity change, positive = activation ([6]; at 92.4 µM (top of the series)) 0.0042% and -11% | Potency [7] | Potency [9] | Potency [11] | Potency [12] | max response [13] 4.37% and 7.91% | Potency [15] | Potency [18]

Nc1ccc2ccccc2c1
active: activity change, positive = activation ([6]; at 92.4 µM (top of the series)) 30.3%
inactive: Potency [1] | Potency [2] | outcome [3] | Potency [4] | Potency [5] | Potency [19] | Potency [7] | Potency [8] | Potency [9] | Potency [10] | Potency [11] | Potency [12] | max response [13] 5% | Potency [20] | Potency [14] | Potency [15] | Potency [16] | Potency [17]

CC(C)=CC1C(C(=O)OCc2cccc(Oc3ccccc3)c2)C1(C)C (centres undefined)
inactive: Potency [1] | Potency [2] | outcome [3] | Potency [5] | activity change, positive = activation ([6]; at 42.5 µM (top of the series)) -0.963% | activity change, positive = activation ([6]; at 92.4 µM (top of the series)) -0.843% | Potency [19] | Potency [7] | Potency [8] | Potency [9] | Potency [10] | Potency [11] | Potency [12] | max response [13] -1.31% and -6.07% | Potency [20] | Potency [15] | Potency [16] | Potency [17] | Potency [18]

Cc1cc(Cl)ccc1N=CN(C)C
inactive: Potency [1] | Potency [2] | outcome [3] | Potency [5] | activity change, positive = activation ([6]; at 92.4 µM (top of the series)) -6.81% and 2.85% | Potency [19] | Potency [7] | Potency [8] | Potency [9] | Potency [10] | Potency [11] | Potency [12] | max response [13] 2.7% and 1.16% | Potency [20] | Potency [14] | Potency [15] | Potency [16] | Potency [17]

COP(=S)(OC)Oc1ccc(Sc2ccc(OP(=S)(OC)OC)cc2)cc1
27.3 µM (active) and inactive: Potency [5]
inactive: Potency [1] | Potency [2] | outcome [3] | activity change, positive = activation ([6]; at 42.5 µM (top of the series)) -3.82% | activity change, positive = activation ([6]; at 92.4 µM (top of the series)) -40% | Potency [7] | Potency [8] | Potency [9] | Potency [10] | Potency [11] | Potency [12] | max response [13] 5.12% | Potency [14] | Potency [15] | Potency [16] | Potency [17] | Potency [18]

CC(C)(O)C(=O)Nc1ccc([N+](=O)[O-])c(C(F)(F)F)c1
active: Potency [5] 9.89 µM and 17.8 µM | Potency [7] 25.1 µM and 16 µM | Potency [11] 25.1 µM and 25.3 µM | Potency [13] 22.3 µM and 17.9 µM
inactive: Potency [1] | Potency [2] | outcome [3] | activity change, positive = activation ([6]; at 42.5 µM (top of the series)) -39.6% | activity change, positive = activation ([6]; at 92.4 µM (top of the series)) -47.4% | Potency [8] | Potency [9] | Potency [10] | Potency [15] | Potency [16] | Potency [17]

O=C(O)c1nn(Cc2ccc(Cl)cc2Cl)c2ccccc12
inactive: Potency [1] | Potency [2] | outcome [3] | Potency [5] | activity change, positive = activation ([6]; at 42.5 µM (top of the series)) -5.39% | activity change, positive = activation ([6]; at 92.4 µM (top of the series)) -48% | Potency [7] | Potency [8] | Potency [9] | Potency [10] | Potency [11] | max response [13] -3.1% and 1.84% | Potency [20] | Potency [15] | Potency [18]
inactive and 95.2 nM (active): Potency [14] | Potency [17]
inactive and 107 nM (active): Potency [16]

CCOC(=O)c1ccccc1N
inactive and 54.9 µM (active): Potency [17]
inactive and 49 µM (active): Potency [14] | Potency [16]
inactive: Potency [1] | Potency [2] | outcome [3] | Potency [19] | Potency [7] | Potency [8] | Potency [9] | Potency [10] | Potency [11] | Potency [12] | max response [13] -0.283% and 0.344% | Potency [15] | Potency [18]

CCCCOC(=O)COC(=O)c1ccccc1C(=O)OCCCC
inactive: Potency [1] | Potency [2] | outcome [3] | Potency [5] | activity change, positive = activation ([6]; at 92.4 µM (top of the series)) 4.38% and 0.695% | Potency [19] | Potency [7] | Potency [8] | Potency [9] | Potency [10] | Potency [11] | max response [13] -1.67% and 1.98% | Potency [20] | Potency [15] | Potency [16] | Potency [17] | Potency [18]

CC1(C)C(C(=O)OC(C#N)c2cccc(Oc3ccccc3)c2)C1(C)C (centres undefined)
inactive: Potency [1] | Potency [2] | outcome [3] | activity change, positive = activation ([6]; at 92.4 µM (top of the series)) -46.1% and -24.4% | Potency [19] | Potency [7] | Potency [8] | Potency [9] | Potency [10] | Potency [11] | max response [13] -25.9% | Potency [20] | Potency [14] | Potency [15] | Potency [16] | Potency [17] | Potency [18]
active: Potency [5] 30.9 µM | Potency [13] 22 µM

OCCOCCO
inactive: Potency [1] | Potency [2] | outcome [3] | Potency [4] | Potency [7] | Potency [8] | Potency [9] | Potency [10] | Potency [11] | max response [13] -1.92% and 3.49% | Potency [14] | Potency [15] | Potency [16] | Potency [17] | Potency [18]

O=C1CCCO1
inactive: Potency [1] | Potency [2] | outcome [3] | Potency [5] | activity change, positive = activation ([6]; at 92.4 µM (top of the series)) 3.83% and -0.0508% | Potency [7] | Potency [8] | Potency [9] | Potency [10] | Potency [11] | Potency [12] | max response [13] 17.8% and -9.6% | Potency [20] | Potency [15] | Potency [16] | Potency [17] | Potency [18]
